The results in this text go back to the supplement of paper PMC12636033.

± gives the standard deviation of the averaged measurements. Over roughly 33,000 sequences, “E-score (rank enrichment, -0.5 to 0.5)” has its median near -0.0068; the highest 2% begin near 0.24. Shown is part of a subset that was picked to be rich in the highest values.

For the experiment, the system named is muMax20 (Max(13-93) K31hArg/K57hArg, M65Nle). Kind of experiment: PBM 8-mer E-score (E-score (rank enrichment, -0.5 to 0.5)); higher = stronger preferential binding. Here is the method: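 Protein binding microarray (universal PBM chip covering all 10-mers in fixed probe flanks) with chemically synthesized human Max(13-93) bHLH-LZ analogs (not full-length Max) bearing noncanonical residues (hArg, Tha, Aib, Nle at 65) and aromatic Cys staples. Read-out per 8-mer (and its reverse complement): E-score (rank-based enrichment, -0.5 to 0.5) and Z-score of median probe intensity.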
As to CTCGGGTC, the “PBM 8-mer E-score” value was -0.292 ± 0.04.
As to AAAGGCCC, the “PBM 8-mer E-score” value stood at 0.105 ± 0.034.
With GCCACCCC, the “PBM 8-mer E-score” value is -0.0921 ± 0.047.
With ATACACAT, the “PBM 8-mer E-score” value amounted to 0.318 ± 0.0071.
As for TTACATAA, the “PBM 8-mer E-score” value came out at 0.24 ± 0.0072.
In the case of CGGCGGAA, the “PBM 8-mer E-score” value came to -0.0106 ± 0.03.
On to GCGCTTCA, for which the “PBM 8-mer E-score” value is -0.115 ± 0.063.
In the case of TAACAATA, the “PBM 8-mer E-score” value is 0.257 ± 0.033.
Take GCTCCACA: the “PBM 8-mer E-score” value stood at -0.0777 ± 0.035.
As for GGTGCAAA, the “PBM 8-mer E-score” value came out at 0.0271 ± 0.074.
To ACATGCGT belongs 0.243 ± 0.13.
Take AAAAAATA: the “PBM 8-mer E-score” value turned out to be 0.271 ± 0.019.
Regarding TAAATGAA, the “PBM 8-mer E-score” value worked out at 0.114 ± 0.11.
To CTCCCGTA belongs 0.0488 ± 0.069; to AAGCTGTA, 0.111 ± 0.038; to AAAGTATT, 0.221 ± 0.0025.
For the sequence ACGACACA, the “PBM 8-mer E-score” value amounted to -0.0466 ± 0.022.
In the case of CTAATTAA, the “PBM 8-mer E-score” value was 0.0707 ± 0.041.
The figure for CAGATCAA is -0.0923 ± 0.011; for CCGATGGA it is -0.246 ± 0.043.
As for CACCGCTG, the “PBM 8-mer E-score” value is -0.316 ± 0.09.
Regarding AAGTATAA, the “PBM 8-mer E-score” value was 0.215 ± 0.033.
As for ATCAAAAA, the “PBM 8-mer E-score” value came to 0.284 ± 0.035.
In the case of CCATGCTC, the “PBM 8-mer E-score” value amounted to 0.0121 ± 0.13.
As to CACTAGGG, the “PBM 8-mer E-score” value is -0.0807 ± 0.033.
Take ACGTGCTA: the “PBM 8-mer E-score” value stood at 0.278 ± 0.041.
In the case of AGGCATGC, the “PBM 8-mer E-score” value was 0.121 ± 0.03.
As to ACCACAGG, the “PBM 8-mer E-score” value is -0.113 ± 0.031.
With ACACGAAC, the “PBM 8-mer E-score” value was determined as 0.122 ± 0.011.
For AATTATAA, the “PBM 8-mer E-score” value came to 0.189 ± 0.036.
To AAGTGTGA belongs 0.0524 ± 0.053.
Consider AACTTGAT, for which the “PBM 8-mer E-score” value is 0.198 ± 0.024.
With AATATATG, the “PBM 8-mer E-score” value stood at 0.208 ± 0.089.
As for ATGCGGGG, the “PBM 8-mer E-score” value is -0.0713 ± 0.071.
With GGGGCGAA, the “PBM 8-mer E-score” value came to 0.0451 ± 0.035.
On to ATTTGATA, for which the “PBM 8-mer E-score” value is 0.176 ± 0.046.
As for CGCAACAA, the “PBM 8-mer E-score” value turned out to be 0.257 ± 0.049.
Regarding AAGGCGGA, the “PBM 8-mer E-score” value was -0.113 ± 0.044.
Turning to CGGTCGGC, the “PBM 8-mer E-score” value was -0.2874 ± 0.0021.
In the case of ATAGTTAG, the “PBM 8-mer E-score” value turned out to be 0.0831 ± 0.052.
As to TGCTGGAA, the “PBM 8-mer E-score” value was found to be -0.0216 ± 0.063.
Regarding ATTAAAAC, the “PBM 8-mer E-score” value is 0.269 ± 0.022.
To GCAGCCAC belongs -0.0591 ± 0.03.
Consider AATGATAA, for which the “PBM 8-mer E-score” value was 0.11 ± 0.021.
In the case of GACGTGAA, the “PBM 8-mer E-score” value stood at -0.111 ± 0.032.
On to AATGCATG, for which the “PBM 8-mer E-score” value is 0.237 ± 0.073.
CGCGCTCC: the “PBM 8-mer E-score” value is -0.0678 ± 0.11.
In the case of GAATGTGA, the “PBM 8-mer E-score” value is 0.0628 ± 0.06.
To CTTCTACC belongs 0.00215 ± 0.038; to ACTTCCTC, 0.052 ± 0.096; to GAAAACAC, 0.0158 ± 0.069.
To AATTATTG belongs 0.191 ± 0.012.
In the case of AATGCTGA, the “PBM 8-mer E-score” value was 0.088 ± 0.064.
Regarding AAGCGAGG, the “PBM 8-mer E-score” value is -0.129 ± 0.12.
Take CTAGCGAC: the “PBM 8-mer E-score” value came out at -0.0457 ± 0.095.
Consider ACACTGCC, for which the “PBM 8-mer E-score” value amounted to -0.0509 ± 0.054.
On to ATAATGTA, for which the “PBM 8-mer E-score” value stood at 0.276 ± 0.0095.
With GGTCCAAC, the “PBM 8-mer E-score” value stood at -0.234 ± 0.16.
For CAAAGGCC, the “PBM 8-mer E-score” value is 0.0435 ± 0.035.
As to ACACAAAG, the “PBM 8-mer E-score” value turned out to be 0.23 ± 0.078.
On to ACATACGC, for which the “PBM 8-mer E-score” value was 0.078 ± 0.081.
As to CCGTGTTC, the “PBM 8-mer E-score” value is 0.00613 ± 0.046.
Regarding AATTAGTC, the “PBM 8-mer E-score” value was found to be 0.0746 ± 0.11.
For CATAAAAA, the “PBM 8-mer E-score” value came to 0.254 ± 0.044.
In the case of ACATATAG, the “PBM 8-mer E-score” value was found to be 0.0848 ± 0.12.
ATAATACC: the “PBM 8-mer E-score” value came out at 0.261 ± 0.049.
As to CTGTGGGA, the “PBM 8-mer E-score” value is -0.0483 ± 0.025.
To GTAGACTA belongs -0.0707 ± 0.066.
As for GTTAATCA, the “PBM 8-mer E-score” value was 0.204 ± 0.072.
As for CTATACGA, the “PBM 8-mer E-score” value is -0.122 ± 0.029.
The figure for CACACGTA is 0.125 ± 0.018.
As for GCACTTGA, the “PBM 8-mer E-score” value amounted to -0.0604 ± 0.011.
With CCGTGGTA, the “PBM 8-mer E-score” value was found to be -0.0136 ± 0.0022.
To AGATACAG belongs 0.218 ± 0.024; to ATAAGGAT, 0.246 ± 0.039.
With GGGCAAAA, the “PBM 8-mer E-score” value is -0.107 ± 0.024.
The figure for AACGCCCA is -0.077 ± 0.015.
As for ACCGGACT, the “PBM 8-mer E-score” value is -0.151 ± 0.13.
As to GTTTCCTA, the “PBM 8-mer E-score” value is 0.307 ± 0.033.
The figure for ACATGCTA is 0.164 ± 0.071.
The figure for GAAATACA is 0.132 ± 0.063.
Consider CAGACGCG, for which the “PBM 8-mer E-score” value turned out to be -0.145 ± 0.18.
As for AACGAATT, the “PBM 8-mer E-score” value worked out at 0.236 ± 0.0088.
Regarding CTACCGAA, the “PBM 8-mer E-score” value is -0.1 ± 0.022.
CGTACACG: the “PBM 8-mer E-score” value was 0.212 ± 0.059.
With ATACATAT, the “PBM 8-mer E-score” value came out at 0.254 ± 0.075.
